Compounds with a hit are over-represented: about 2.1% of the library has one in this group of screens.
U2OS ROS induce = cancer cell ROS induction; U2OS ROS induction, H2DCF-DA fluorescence; ROS induction (% of piperlongumine), % at 10 µM; hit rate 2% among 46,000; in the data active means ROS induction above about 79%, passing the limit was not always enough;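 further: 0% = DMSO vehicle median and 100% = reference compound median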
YB-1 expression = YB-1 expression inhibition. hit rate 0.37% among 30,000. AID 434959. delta delta Cp (YB-1 minus CDIP) (concentration not given with the values). U2OS, qRT-PCR YB-1 vs CDIP delta delta Cp, 16 h; hits give high values; zero = DMSO, each unit about twofold;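 active means delta delta Cp rounded down to an integer at or above 3, about 3 SD of DMSO wells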;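 further: higher means less YB-1 transcript or more CDIP transcript relative to DMSO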
* marks the source's active call; other numbers are inactive results; nt = not tested or not shown.

SMILES	U2OS ROS induce	YB-1 expression
CC(=O)Oc1ccc2occ(C(=O)c3ccc(Br)s3)c2c1	30	0.025
O=C(CSCc1cnn(-c2ccccc2)c1-n1cccc1)N1CCN(c2ccc(F)cc2)CC1	35	nt
CCOc1cccc2cc(-c3nc4ccccc4s3)c(=O)oc12	17	0.062
COc1ccc(C(=O)NCC#N)cc1	11	nt
COc1cc(C2NC(=S)NC(C)=C2C(=O)Nc2ccccc2Cl)ccc1OCC#N (stereo not given)	103*	nt
O=C(CCCCCCC(=O)N/N=C/c1ccc(OCCO)cc1)NO	-21	-0.79
Cc1ccc(S(=O)(=O)N(C)C[C@@H]2Oc3ccc(NC(=O)Nc4ccccc4)cc3CC(=O)N([C@H](C)CO)C[C@@H]2C)cc1	5	-0.059
COc1ccc(S(=O)(=O)N(C)C[C@@H]2Oc3c(NC(=O)c4nc5ccccc5s4)cccc3C(=O)N([C@H](C)CO)C[C@@H]2C)cc1	25	-0.15
COc1ccc(CN(C)C[C@@H]2Oc3ccc(NS(=O)(=O)c4cn(C)cn4)cc3CC(=O)N([C@H](C)CO)C[C@H]2C)cc1	95*	0.06
O=C(N1CCOCC1)[C@@]1(CCS(=O)(=O)c2ccccc2)N=C(c2ccc(OCCCO)cc2)O[C@H]1c1ccccc1	12	-0.63
C[C@H]1CN([C@@H](C)CO)C(=O)Cc2cc(NC(=O)Nc3ccc(F)cc3)ccc2O[C@@H]1CN(C)Cc1ccc(C(=O)Nc2ccccc2N)cc1	25	0.2
C[C@@H]1CCCCO[C@@H](CN(C)C(=O)Nc2ccc(C(F)(F)F)cc2)[C@@H](C)CN([C@H](C)CO)C(=O)c2cc(NS(=O)(=O)c3ccc(F)cc3)ccc2O1	82*	0.48
O=C(Cc1ccc(Br)cc1)Nc1nccs1	-19	nt
Cc1cc(C(=O)Nc2cccc3c2O[C@H](CN(C)Cc2ccc(Oc4ccccc4)cc2)[C@@H](C)CN([C@@H](C)CO)C3=O)n(C)n1	124*	-0.25
C[C@H](CO)N1C[C@H](C)[C@H](CN(C)C(=O)Nc2ccc3c(c2)OCO3)Oc2ccc(NC(=O)Nc3cccc4ccccc34)cc2C1=O	79*	0.1
C[C@@H]1CN([C@H](C)CO)C(=O)Cc2cc(NS(C)(=O)=O)ccc2O[C@@H]1CN(C)Cc1ccccc1	-9	-0.1
COc1ccc(CN(C)C[C@@H]2OCCCC[C@@H](C)Oc3ccc(NC(=O)Nc4ccc(F)cc4)cc3C(=O)N([C@H](C)CO)C[C@@H]2C)cc1	119*	0.35
COc1ccc(C(=O)NCCc2nnc3ccc(SCC(=O)Nc4ccc(C)cc4C)nn23)cc1	-13	nt
CC(C)c1ccc(S(=O)(=O)N2CCOCC2)cc1	-1	nt
O=C(CSc1nc2ccccc2s1)NCCC12CC3CC(CC(C3)C1)C2	12	nt
O=S(=O)(/N=C(\OC1CCCCC1)c1ccccc1)c1ccccc1	-2	nt
[N-]=[N+]=NCc1ccccc1C[C@@]1(C(=O)NCc2ccccc2)N=C(c2ccc(OCCCO)cc2)O[C@@H]1c1ccccc1	118*	0.81
COc1cccc(NC(=O)N(C)C[C@H]2OCc3cn(nn3)CCCC(=O)N([C@H](C)CO)C[C@H]2C)c1	-4	-0.24
COC(=O)C(CC#Cc1ccc2c(c1)[C@]1(C(=O)N2)[C@H](c2ccc(OCCO)cc2)N2[C@H](c3ccccc3)[C@H](c3ccccc3)OC(=O)[C@H]2[C@@H]1C(=O)N1CCc2cc(OC)c(OC)cc2C1)C(=O)OC	132*	0.08
O=S(=O)(C1=CC23CCCC2(C=C(S(=O)(=O)c2ccc(Cl)cc2)C3)C1)c1ccc(Cl)cc1 (stereo not given)	81*	-0.75
SMILES	U2OS ROS induce	YB-1 expression
COc1ccc(CCNC(=O)CCCc2cn(C)c3ccccc23)cc1OC	-3	nt
Cc1c(Cc2ccccc2)c(Cl)n2c(nc3ccccc32)c1C#N	164*	nt
COc1ccc(-c2nc3ccc4ccccc4c3c3c2CCC3)cc1	138*	0.38
O=S(=O)(NC1CCCCC1Nc1ccccc1Br)c1ccccc1 (stereo not given)	24	nt
CCOC(=O)c1c(-c2ccccc2)oc2ccc(N(C(C)=O)S(=O)(=O)c3ccc(OC)cc3)cc12	55	nt
COc1ccc(S(=O)(=O)N(C)CC(=O)Nc2ccccc2OC)cc1Cl	-11	nt

Source: PubChem
